Data on 4 compounds can be found in PubChem BioAssay (NCATS).

What all share (assay): qHTS profiling for inhibitors of Plasmodium falciparum proliferation (AID 504749); further: nearly all actives have a fitted effect of over 60% in size
Holding throughout (details): P. falciparum in erythrocytes, SYBR Green DNA, 72 h; series mostly up to 28.7 µM
In general terms: Quantitative high-throughput screening tests each substance at several concentrations.

For one assay, the system named is 3D7. The method, boiled down: (§1)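 Infected RBCs, 0.3% parasitemia/2.5% Hct final; cpd 72 h, 37 C, 5% CO2; lysis buffer with saponin/triton/SYBR Green I, o/n RT dark; FI 485/535; norm. to artemisinin (0.29 uM) and DMSO.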
For another assay, the system named is ATS95. The method in brief: as §1
In a further assay the test system is C2A. The method in brief:
as §1

Another assay has as its system CP185. The method in brief:
as §1

A further assay deals with CP194. The method in brief:
as §1

The next assay deals with CP201. The method in brief:
as §1

In a further assay the test system is CP237. The method in brief: as §1
The subject of another assay is CP238. The method in brief:
as §1

Another assay deals with CP265. The method in brief:
as §1

A further assay concerns CP268. The method in brief:
as §1

Another assay has as its system CP269. The method in brief: as §1
The next assay has as its system CP305. The method, boiled down: as §1
The test system of another assay is CP325. The method in brief:
as §1

Another assay concerns CP335. The method in brief: as §1
The test system of another assay is Dd2. The method, boiled down: as §1
Another assay has as its system GB4. The method, boiled down: as §1
The subject of the next assay is HB3. The method in brief:
as §1

In the next assay the test system is P93_24. The method, boiled down:
as §1

Another assay deals with P94_40. The method, boiled down:
as §1

The next assay has as its system PAD. The method in brief:
as §1

Records with an inconclusive call do not appear. Active and inactive are the calls of the source. The call rests on the fitted dose curve; in most records, active means well fitted inhibition curve with a large enough effect; inconclusive means small, poorly fitted or top-dose-only effect; inactive means flat fitted curve, though single readings scatter.
Potency means the concentration at half of the fitted maximal effect.

As for `CO[C@H]1/C=C/O[C@@]2(C)Oc3c(C)c(O)c4c(O)c(c(/C=N\N5CCN(C6CCCC6)CC5)c(O)c4c3C2=O)NC(=O)/C(C)=C\C=C\[C@H](C)[C@H](O)[C@@H](C)[C@@H](O)[C@@H](C)[C@H](OC(C)=O)[C@@H]1C`, the Potency was 1260 nM (active) in the assay with 3D7; 1260 nM (active) in the assay on ATS95; 2510 nM (active) in the assay on C2A; 1580 nM (active) in the assay with CP185; 4260 nM (active) in the assay on CP194; 5360 nM (active) in the assay on CP201. In addition, the Potency was 224 nM (active) in the assay on CP237; 2240 nM (active) in the assay with CP238; 1260 nM (active) in the assay with CP265; 3790 nM (active) with CP268; 3380 nM (active) with CP269; 4780 nM (active) in the assay with CP305. In addition, the Potency in the assay on CP325 was 4780 nM (active); with CP335, 1350 nM (active); in the assay on Dd2, 447 nM (active); in the assay with GB4 it was 1070 nM (active); with HB3 it was 794 nM (active); in the assay with P93_24 it was 355 nM (active). The Potency with P94_40 was 224 nM (active); in the assay with PAD, 199 nM (active).

With `C=C1/C(=C\C=C2/CCC[C@]3(C)[C@@H]([C@H](C)CCCC(C)(C)O)CC[C@@H]23)C[C@@H](O)C[C@@H]1O`, the Potency result with 3D7, in the assay on ATS95, with C2A, in the assay on CP185, in the assay with CP194 and in the assay with CP201 was “inactive” each time. The Potency result in the assay on CP237, with CP238, in the assay on CP265, in the assay with CP268, with CP269 and in the assay on CP305 was “inactive” throughout. For the same compound, the Potency result with CP325, in the assay with CP335, with Dd2, with GB4, with HB3 and in the assay with P93_24 was “inactive” in each case. Also, the Potency entry in the assay with P94_40 and in the assay with PAD was “inactive” each time.

Regarding `CN=C(N)NCCCC(N)C(=O)O` (stereo not given), the Potency result in the assay on 3D7, in the assay with ATS95, with C2A, in the assay on CP185, in the assay on CP194 and in the assay on CP201 was “inactive” in each case. Besides, the Potency result in the assay on CP237, in the assay with CP238, with CP265, in the assay with CP268, with CP269 and in the assay on CP305 was “inactive” throughout. Further, the Potency entry in the assay with CP325, in the assay on CP335, in the assay with Dd2, with GB4, with HB3 and in the assay with P93_24 was “inactive” each time. The Potency result in the assay with P94_40 and in the assay on PAD was “inactive” in each case.

For the compound `CN1C(=O)CCC1c1cccnc1` (stereo not given), the Potency entry with 3D7, in the assay with ATS95, in the assay on C2A, with CP185, in the assay with CP194 and with CP201 was “inactive” throughout. Further, the Potency result with CP237, in the assay with CP238, with CP265, in the assay with CP268, in the assay with CP269 and in the assay on CP305 was “inactive” each time. Further, the Potency entry with CP325, in the assay with CP335, with Dd2, in the assay with GB4, in the assay on HB3 and with P93_24 was “inactive” each time. Further, the Potency result in the assay with P94_40 and in the assay on PAD was “inactive” each time.
